DT40 TDP1 no CPT: qHTS for Inhibitors of human tyrosyl-DNA phosphodiesterase 1 (TDP1): qHTS in cells in absence of CPT; DT40 Tdp1-/- hTDP1 cells, no CPT, ATP luminescence, 48 h; Potency, µM (titrated, usually from 46.2 µM), without a hit: at the top dose activity change, negative = growth inhibition, hits mostly inhibitors; 420,000 tested, 15% active; further: potency means the concentration at half of the fitted maximal effect; on the % scale 0 is the no-effect control and ±100 the full control effect; nearly all actives have a fitted effect of over 55% in size
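Growth kinetics read by CellTiter-Glo luminescence after ≥48 hr at 37 °C. Cells: DT40 Tdp1-/- stably carrying human TDP1, 400 per well, compound exposure in the absence of CPT (DMSO vehicle).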
IL-1B inflam inh: inhibitors of inflammasome signaling (IL-1 beta secretion). THP-1 LPS/ATP IL-1B secretion, AlphaLISA, 16 h; hits give low values. activity change, % at 57.5 µM. 360,000 tested, 4.7% active; in the data active means activity change below about -50%; inconclusive means mostly about -30% to -49%; further: on the % scale 0 is the no-effect control and ±100 the full control effect
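THP-1 cells pretreated 1 hr with compounds (up to 57.5 uM final), then stimulated with LPS (250 ng/mL final) plus ATP (1.25 mM final); secreted IL-1B measured by AlphaLISA after 16 hr, decreased signal indicating inhibition.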
D3 antag: antagonists of human D3 dopamine receptor; D3R cells, DiscoveRx beta-arrestin luminescence, antagonist mode; hits give low values; P35462; max response, negative = inhibition, %; AID 652054; 360,000 tested, 2.5% active; in the data active means max response below about -50%; inconclusive means no clear call, values can overlap the other calls; further: on the % scale 0 is the no-effect control and ±100 the full control effect
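Cells expressing the human receptor were seeded at 1500 cells/well, incubated overnight at 37 degrees C in 5% CO2, then exposed to library compounds with dopamine controls for 90 minutes at 37 degrees C before luminescent detection.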
D3 ag: D3 dopamine receptor (human) agonism. max activation, %. P35462. 410,000 tested, 0.58% active. AID 652048. D3R DiscoveRx beta-arrestin cells, luminescence, 90 min; in the data active means max activation above about 30%; further: 0% is about no effect
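Cells at 1500/well, incubated overnight, then treated with pinned compounds (dopamine as control) for 90 min at 37 degrees C. DiscoveRx reagent added for 30 - 60 minutes at room temperature; luminescence read.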
DT40 TDP1 CPT: DT40-hTDP1 cell growth loss with CPT | 420,000 tested, 12% active | AID 686979 | Potency, µM (series often up to 46.2 µM), for inactives: at the highest dose activity change, negative = growth inhibition, most hits filed as inhibitors | chicken DT40 Tdp1-/-;hTDP1 cells + 20 nM CPT, ATP luminescence, 48 h; further: potency means the concentration at half of the fitted maximal effect; on the % scale 0 is the no-effect control and ±100 the full control effect; nearly all actives have a fitted effect of over 55% in size
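Chicken DT40 Tdp1-/- cells complemented with human TDP1, 400 cells/well, exposed to compounds plus 20 nM camptothecin for at least 48 h at 37 C; viability read as ATP content by CellTiter-Glo luminescence.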
ClpP mod: qHTS Assay for Activators of ClpP | Potency, µM (highest dose often 57.5 µM), for inactives: at the highest dose activity change, negative = active | purified B. subtilis ClpP, FRET peptide cleavage, 20 min | 340,000 tested, 1.9% active; active means well fitted falling curve with a large enough effect; inconclusive means small, poorly fitted or top-dose-only effect; inactive means no such curve, though single readings can be large or run the other way; further: potency means the concentration at half of the fitted maximal effect; the source files actives as falling curves though it sought activators and does not explain the sign; nearly all actives have a fitted effect of over 65% in size
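FRET quenching reversal measured ClpP activation: 10 microg/mL B. subtilis ClpP at pH 8 with the FRET-FV decapeptide, read at 430 nm after 320 nm excitation. The 20-min minus 0-min signal was scaled between DMSO/no-enzyme wells and ADEP (5.8 microM final).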
Starred values were filed as active, the others as inactive; i = inactive; ? = inconclusive; nt = no result given; [ ] = remark or other dose. Compounds with a hit are over-represented: about 21% of the library has one in this group of screens. Unless noted, the call rests on the fitted dose curve; in most records, active means well fitted inhibition curve with a large enough effect; inconclusive means small, poorly fitted or top-dose-only effect; inactive means flat fitted curve, though single readings scatter.

SMILES	DT40 TDP1 no CPT	IL-1B inflam inh	D3 antag	D3 ag	DT40 TDP1 CPT	ClpP mod
COc1cc(C)c(NC(=O)c2cccc(S(=O)(=O)N3CCCC3)c2)cc1OC	-17%	13	-19	-14	-15%	nt
CC(C)(C)C(=O)NC1=NN(c2c(Cl)cc(Cl)cc2Cl)C(=O)C1	-8%	11	-59*	-4	1%	0%
COCCn1c(=NC(=O)c2sc3ccccc3c2Cl)sc2cc(S(N)(=O)=O)ccc21	13µM*	17	15	4	?	22µM*
CCCCCCCN(CCCCCCC)c1ccc(/C=C/c2ccnc3ccccc23)cc1	-15%	nt	nt	nt	-22%	1%
O=C(NCc1ccco1)c1cccc(-c2ccc3nccn3c2)c1	?	-13	8	2	?	-10%
Cc1cc(C)[n+]2[nH]c(N)c(N=Nc3ccccc3)c2n1	16µM*	-29	-4	1	?	nt
CCOC(=O)c1c(NC(=O)CCS(=O)(=O)c2ccccc2)sc2c1CC(C)(C)NC2(C)C	?	i	0	1	-98%	-5%
COc1ccnc(NCc2cccnc2)c1C#N	29µM*	15	-1	6	3%	32µM*
CCOC(=O)c1sc2nc(C)nc(N3CCCCC3C)c2c1C (centres undefined)	?	30	11	0	?	nt
CN1CCN(NC(=O)c2cn(-c3ccccc3)nc2-c2cccs2)CC1	0%	-3	25	1	-3%	1%
CCOC(=O)[C@]12CCC=C1N(Cc1ccc3c(c1)OCO3)C(=O)[C@H](CC(=O)NCCCN1CCCC1=O)C2	-1%	7	1	6	6%	0%
Cc1ccccc1-c1nn(-c2ccc(F)cc2F)cc1CNCC(C)O (centres undefined)	?	-19	5	-2	-28%	-2%
Cc1ccc(Cc2c(C3CCCCC3)nc3ccc(Br)cn23)cc1	21µM*	8	-6	-9	?	-7%
CN(C)CCN=Cc1c(O)n(Cc2ccccc2)c(=O)c2ccccc12	-27%	-15	-8	2	4%	nt
CCC(=O)N1c2ccccc2CC1C(=O)NCCN1CCN(c2cccc(C(F)(F)F)c2)CC1 (centres undefined)	29µM*	nt	nt	11	16µM*	0%
COC(=O)c1ccccc1NC(=O)CCc1c(C)nc2cc(-c3ccc(Cl)cc3)nn2c1C	?	nt	nt	-9	?	?
CCCCNc1nc(CC)c2c(c1C#N)CCCC2	?	13	-19	-12	?	28µM*
CSc1ccc(Cn2c(C)c(C(=O)NCc3ccc(F)cc3)sc2=O)cc1	?	?	-17	4	23µM*	-5%
Cc1c(CNC2CCCCCC2)c(C(=O)O)c(C)n1Cc1ccc(F)cc1	-11%	nt	nt	-6	5%	0%
CC1(C(=O)Nc2ccc3c(c2)OCO3)CCN1C(=O)CCc1cccs1 (centres undefined)	-28%	-9	0	7	-17%	2%
CCN(CC(=O)Nc1ccccc1OC)C(=O)c1ccc2[nH]c3c(c2c1)CC(C)CC3 (centres undefined)	?	-6	-20	2	18µM*	-12%
CC(/C=C/c1ccccc1F)=N\NC(=O)c1cccc(F)c1	18µM*	-4	-24	-2	?	nt
O=C(NN1C(=O)/C(=C/C=C/c2ccccc2)SC1=S)c1ccncc1	-29%	-72*	?	-1	-9%	nt
NC(=O)c1cc2cc(Cl)ccc2oc1=O	-17%	-1	?	-4	-4%	?
NNc1nc2c(F)cccc2s1	15µM*	5	-16	6	?	-4%
SMILES	DT40 TDP1 no CPT	IL-1B inflam inh	D3 antag	D3 ag	DT40 TDP1 CPT	ClpP mod
CCN(CC)CCNC(=O)Nc1ccc2c(c1)N(Cc1ccccc1)C(=O)c1ccccc1S2	?	nt	nt	-5	?	-3%
O=c1nc(N/N=C/c2ccccn2)cn[nH]1	5.2µM*	160	-4	8	5.2µM*	nt
O=C(NC1CC1)[C@@H]1C[C@H](Sc2nc3ccccc3[nH]2)CN1CC1CCCCC1	?	nt	nt	nt	-9%	nt
O=C(CCC(=O)c1ccccc1)Nc1ccc(C(=O)O)cc1	?	10	-15	-5	?	-4%
COc1ccc(NC(=O)C2=CN3CCS(=O)(=O)N=C3C=C2)c(OC)c1	-16%	23	24	-5	18%	-20%
COc1ccc(NC(=O)c2cc(-c3cc(C)cc(C)c3O)n[nH]2)cc1Cl	?	-79*	1	10	21µM*	0%
CC1C=CCC2C(=O)N(c3cccc(C(=O)Nc4ccc(F)cc4)c3)C(=O)C12 (centres undefined)	-15%	-2	-21	-26	-25%	1%
CCOC(=O)C1CCN(CCC(=O)Nc2ccccc2OC)CC1	-4%	nt	nt	-17	-22%	-2%
COc1ccccc1C(=O)Nc1nc2n(n1)C(c1ccc(F)cc1)C=C(c1ccc(Cl)cc1)N2 (centres undefined)	?	nt	nt	-2	?	-6%
Cc1sc2ncn(CC(=O)NCCCN3CC(C)CC(C)C3)c(=O)c2c1S(=O)(=O)N1CC(C)CC(C)C1 (centres undefined)	?	0	-90*	-28	18µM*	nt
CC(C)Oc1ccc(CSC(=N)N)cc1	-28%	15	-21	-38	-27%	-11%
CCOC(Cn1c(-c2ccc(OC)cc2)nc2ccccc21)OCC	16µM*	-5	-20	-1	23µM*	?
CCC(C(=O)Nc1cccc(S(=O)(=O)N(C)c2ccccc2)c1)c1ccccc1 (centres undefined)	18µM*	-1	0	-20	18µM*	-1%
CC(Sc1nnc(CN2CCCC2)n1Cc1ccccc1)C(=O)Nc1ccc(F)cc1Cl (centres undefined)	26µM*	?	-2	-8	18µM*	nt
CCn1c(=O)c2sccc2n2c(CCC(=O)Nc3cc(C)cc(C)c3)nnc12	-3%	nt	nt	6	-1%	0%
